# Assay outcomes (PubChem)
# HT1080 IDH1KD tx: HT-1080 IDH1 knockdown cell toxicity (counter line); HT-1080 IDH1 knockdown viability, ATP luminescence, 48 h; Potency, µM (top dose mostly 46.1 µM), without a hit: at the highest dose activity, negative = toxicity, usual class: cytotoxic; 360,000 tested, 2% active;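 note: 0% = DMSO wells and -100% = cell-free medium wells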
#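 CellTiter-Glo luminescence after 48 h compound exposure at 37 degrees C of IDH1-knockdown HT-1080 cells in 5% FBS RPMI. %Activity scaled between DMSO wells and cell-free media wells, with curves fitted and assigned curve classes.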
# TDP1 cell noCPT: qHTS for Inhibitors of human tyrosyl-DNA phosphodiesterase 1 (TDP1): qHTS in cells in absence of CPT; AID 686978, 2013; 420,000 tested, 15% active; DT40 Tdp1-/- hTDP1 cells, no CPT, ATP luminescence, 48 h; Potency, µM (doses to about 46.2 µM), inactives show at the top dose activity change, negative = growth inhibition, most hits filed as inhibitors; note: nearly all actives have a fitted effect of over 55% in size
#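 A cellular qHTS used chicken DT40 cells lacking endogenous Tdp1 but carrying stably transfected human TDP1. Compounds were applied without camptothecin, and cell growth kinetics were judged by ATP-dependent luminescence after ≥48 hr.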
# KB-3-1 cytotox: kills parental KB-3-1 adenocarcinoma cells; AID 1347075; KB-3-1 viability, CellTiter-Glo ATP luminescence, 72 h; 400,000 tested, 1.4% active; Potency, µM (series often up to 46.1 µM), most hits filed as cytotoxic; note: nearly all actives have a fitted effect of over 60% in size
#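 Using CellTiter-Glo luminescence, growth of non-resistant KB-3-1 adenocarcinoma cells is assessed 72 h after pin-tool compound addition at 37 °C. Normalized responses across the concentration series yield fitted curves.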
# HT1080-NT tox: kills 2HG-producing HT-1080-NT fibrosarcoma cells | Potency, µM (highest dose often 46.1 µM), for the others: at the top dose activity, negative = less viability, most hits filed as cytotoxic | AID 686970 | 360,000 tested, 1.6% active | HT-1080-NT fibrosarcoma viability, CellTiter-Glo ATP luminescence, 48 h;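 note: NT is the 2HG producing partner of a matched IDH1 knockdown line; 0% = DMSO-treated cells and -100% = media-only wells without cells; nearly all actives have a fitted effect of over 55% in size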
#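 Read-out is CellTiter-Glo luminescence after 10 minutes at room temperature, following 48 hours' compound treatment of HT-1080-NT cells (750 cells/well, RPMI, 5% FBS, 37 degrees C).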
# KB-V1 cytotox: kills drug-selected multidrug resistant KB-V1 cells; KB-V1 MDR cells viability, CellTiter-Glo, 72 h; Potency, µM (doses to about 46.1 µM), actives largely listed as cytotoxic; 400,000 tested, 3.4% active; note: nearly all actives have a fitted effect of over 60% in size
#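 Potencies derive from concentration-effect curves fitted to normalized luminescence (CellTiter-Glo) of KB-V1 cells treated for 72 h at 37 degrees C in phenol-red-free DMEM containing 10% FBS.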
# DT40 TDP1 CPT: growth inhibition of DT40 Tdp1-/-;hTDP1 cells with camptothecin (screen for TDP1 inhibitors); chicken DT40 Tdp1-/-;hTDP1 cells + 20 nM CPT, ATP luminescence, 48 h; 420,000 tested, 12% active; Potency, µM (series often up to 46.2 µM), for inactives: at the highest dose activity change, negative = growth inhibition, usual class: inhibitors; note: nearly all actives have a fitted effect of over 55% in size
#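 Cell growth measured by CellTiter-Glo luminescence after a minimum 48 h, 37 C compound exposure with 20 nM CPT in Tdp1-knockout DT40 cells stably expressing hTDP1, seeded 400/well; qHTS titration format.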
# Active calls of the source: *; i = inactive; ? = inconclusive; · = no result given; ! = not active in a repeat; [ ] = dose if it differs, or a comment. This is a sample that favours compounds with a hit; in the whole collection about 19% have one here. Calls come from the whole dose curve; as a rule, active = well fitted curve in the direction sought with a large enough effect; inconclusive = small, poorly fitted or top-dose-only effect, or another doubt; inactive = no such curve, though single readings can be large; an effect the other way counts as inactive or inconclusive. Unless noted, % is set by controls: 0 for no effect and ±100 for the full control effect; potency is the fitted concentration of half-maximal effect.
SMILES,HT1080 IDH1KD tx,TDP1 cell noCPT,KB-3-1 cytotox,HT1080-NT tox,KB-V1 cytotox,DT40 TDP1 CPT
Cn1c(Oc2ccccc2)c(C=O)c2ccccc21,-26%,?,i,?,i,?
CC(C)c1ccc(NC(=O)c2cc(S(=O)(=O)NCCC3=CCCCC3)ccc2F)cc1,·,18µM*,i,·,?,18µM*
Cc1cc(C)c(S(=O)(=O)Nc2cccc3nsnc23)c(C)c1,0%,?,18µM*,-1%,15µM*,-6%
Cc1cc(C)cc(NC2=C(N)C(=O)c3ccccc3C2=O)c1,6%,14%,i,1%,i,?
O=C(c1ccc(F)cc1)N1CCN(Cc2ccccc2)CC1,12%,1%,i,10%,i,-9%
O=C(CSc1ccc(-c2cccc([N+](=O)[O-])c2)nn1)N1CCCCC1,8%,?,i,6%,i,-5%
CN(C)CC[n+]1ccc(C(=O)c2ccccc2)cc1,-20%,2.6µM*,i,-1%,i,4.1µM*
Brc1ccc(C2=Nn3c(nnc3-c3n[nH]c4c3CCC4)SC2)cc1,0.65µM*,0.92µM*,0.33µM*,1.2µM*,1.2µM*,0.92µM*
CC1=C(/C=C/C(C)=C\C=C\C(C)=C\C(=O)O)C(C)(C)CCC1,·,26µM*!,·,·,·,-13%[4.12 µM]
CC(C)Cn1c(SCC(=O)Nc2ccc3[nH]c(=O)[nH]c3c2)nc2ccccc2c1=O,-17%,?,i,-24%,i,?
CCOC(=O)c1cnc(Nc2nc3ccccc3o2)nc1CN1CCN(C)CC1,15µM*,13µM*,?,?,13µM*,18µM*
CCOC(=O)c1ccc(NC(=O)c2nsc3ccccc23)cc1,·,?,·,·,·,18µM*
O=C(Nc1ccccc1)c1cc(C2CCCN(C(=O)CCc3ccccc3)C2)on1 (stereo not drawn),0%,?,i,1%,i,26µM*
C=CCNC(=O)c1cc(-c2ccccc2)sc1N,-1%,?,i,-9%,i,?
CCCN(C(=O)C1CSC2(C)CCC(=O)N12)c1c(N)n(Cc2ccccc2)c(=O)[nH]c1=O (stereo not drawn),18%,-21%,i,16%,i,3%
CC1(C(=O)NS(=O)(=O)c2cccc(Cl)c2)CCN1C(=O)c1ccccc1 (stereo not drawn),-2%,-9%,i,-5%,i,0%
COc1ccc(N2CCN(CC(=O)c3c(C)n(C)c4ccc(OC)cc34)CC2)cc1,-9%,23µM*,i,0%,i,18µM*
CC(=O)c1cc(F)ccc1OCC(=O)N1CCN(c2ccc(F)cc2)CC1,1%,?,i,6%,?,?
CCN(CC)C(=O)CSc1nc2cc(S(=O)(=O)N3CCOCC3)ccc2n1CC,1%,-15%,i,1%,i,1%
S=C(NCCc1ccccn1)Nc1cc(Cl)cc(Cl)c1,-16%,-16%,i,?,i,-27%
O=C(Nc1ccc(C(=O)O)cc1)Nc1ccc([N+](=O)[O-])cc1,6%,-5%,i,19%,i,13%
O=Cc1cn(CCC(=O)O)nc1-c1cccc(Br)c1,-1%,-20%,i,17%,i,-16%
CCOC(=O)CNC=C(C(=O)OCC)C(=O)OCC,11%,1%,i,-3%,i,-5%
c1ccc(N=NC2=NN(c3ccccc3)CS2)cc1,5%,5.8µM*,i,-5%,i,?
CCC(C(=O)N1CCN(c2cc(Cl)ccc2C)CC1)n1nc(C)n2c(cc3occc32)c1=O (stereo not drawn),·,15µM*,10µM*,·,10µM*,?
SMILES,HT1080 IDH1KD tx,TDP1 cell noCPT,KB-3-1 cytotox,HT1080-NT tox,KB-V1 cytotox,DT40 TDP1 CPT
O=C(Nc1ccc(F)c(Cl)c1)c1cc(S(=O)(=O)NCc2ccc3c(c2)OCO3)ccc1F,·,?,i,·,i,?
COc1cccc(NC(=O)CSC2=Nc3ccccc3C3=NC(CC(=O)NCCc4ccccc4)C(=O)N23)c1 (stereo not drawn),·,-8%,i,·,?,-18%
Cc1ccc(-c2cn3c(n2)sc2cc(C(=O)NC4CCCc5ccccc54)ccc23)cc1 (stereo not drawn),·,13µM*,i,·,i,13µM*
COc1ccccc1NC(=S)N1CCC(c2nc3cc(C)c(C)cc3[nH]2)CC1,-7%,?,i,4%,i,?
Cc1cc(C)cc(Nc2nc3ccccc3c(=O)[nH]2)c1,-10%,?,i,14%,?,-30%
COc1cccc(CN(C)C(=O)c2cc(COc3c(F)cccc3F)on2)c1,24%,-16%,i,30%,i,-22%
CCOC(=O)N1CCN(C(=O)COC(=O)c2ccc(S(=O)(=O)N(CC)CC)cc2)CC1,1%,0%,i,1%,i,1%
Cc1nn(Cc2c(Cl)cccc2Cl)c(Cl)c1/C=C/C(=O)OCC(=O)NCC(F)(F)F,9%,?,i,4%,i,?
COCCNc1nc(NCC2CCCCC2)c2sc(-c3ccccc3)cc2n1,18µM*,8.2µM*,?,18µM*,?,15µM*
